# According to PubChem BioAssay AID2685 (National Center for Advancing Translational Sciences (NCATS), 2010):
# “And” between values parts separate entries of the source, which are not always exact repeats. Equal values may be shown once. Among all 320,000 compounds or so, about 2,100 (0.66%) were called active. Roughly 53% stayed inconclusive and do not appear here. Calls follow the shape of the dose curve; as a rule, active = well fitted inhibition curve with a large enough effect in the signal ratio, with a control signal flat (not every such curve was filed as active); inconclusive = small, poorly fitted or top-dose-only effect, or effect the other way, or a change in a side signal; inactive = flat fitted curve, though single readings scatter; the % refers to the signal ratio. Shown is part of a subset that was picked to be rich in actives.
# Experiment: qHTS Assay for Lipid Storage Modulators in Drosophila S3 Cells;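 as to cell number change: cells counted by Cell Tracker Red CMTPX staining in the red channel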; as to lipid storage change, negative = inhibition: % is scaled to controls: 0 for no effect and ±100 for the full control effect
# Conditions: BODIPY lipid droplet fluorescence, 18-24 h, cells fed with added oleic acid; cell number change: measured here: cell count max response; series mostly up to 46.1 µM; lipid storage change, negative = inhibition: at the top concentration
# In short: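 Laser-scanning cytometry quantifies lipid droplet accumulation (500–530 nm total intensity; droplet/cell object ratio) in oleic acid-fed (400 uM added) Drosophila S3 cells treated with a concentration series. 20 uM Triacsin C defined 100% inhibition.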
# Potency is read from the fitted curve at half-maximal effect.
Compound,Potency,cell number change,"lipid storage change, negative = inhibition",outcome
CC(=O)Nc1ccc(Nc2nc(-c3sc(NC(C)=O)nc3C)cs2)cc1,20.6 µM (active),-25.9%,–,–
CC(=O)N1CCc2cc(Br)cc(S(=O)(=O)NCCCN3CCC(C)CC3)c21,–,6.06%,-1.66% (inactive),–
CCOCc1c(C(=O)Nc2ccc(OC)nc2)oc2ccccc12,–,-13.5%,–,inactive
COc1ccc(F)cc1S(=O)(=O)NC1CCCCCC1,–,–,–,inactive
O=C(CNC(=O)c1ccco1)N=Nc1c(O)[nH]c2ccc(Br)cc12,–,-9.17%,-20.8% (inactive),–
O=C(Cn1cc(S(=O)(=O)Cc2ccccc2)c2ccccc21)N1CCOCC1,–,6.54%,10.8% (inactive),–
CCOC(=O)Cc1csc(NC(=S)NC(=O)c2ccc(F)cc2)n1,10.3 µM (active),-14.9%,–,–
O=C1/C(=C/c2ccco2)CCC1C1CCCC1 (stereo not drawn),–,-18.8%,0.768% (inactive),–
Cc1cc(C=O)c(C)n1-c1cccc(C(=O)O)c1,–,7.64%,22.3% (inactive),–
COc1ccc(Cl)cc1C(=O)Nc1ccccc1N1CCCCC1,–,5.02%,24.2% (inactive),–
COc1cc(OC)cc(C(=O)/C=C2\Sc3ccccc3N2C)c1,–,2.87%,0.116% (inactive),–
CC1CCc2sc(C(=O)NNC(=S)NCC3CCCO3)cc2C1 (stereo not drawn),–,20%,7.7% (inactive),–
COc1ccc2c(c1)C(C)=CC(C)(C)N2S(=O)(=O)c1ccc(C)cc1,–,5.92%,8.71% (inactive),–
CN(c1ccc(C(=O)N2CCCCCC2)cc1)S(=O)(=O)c1ccccc1,5.17 µM (active),-9.4%,–,–
CCn1c(C)c(C)c2cc(C(=O)NCCN3CCOCC3)ccc21,–,-16.2%,–,inactive
O=C(c1ccc(S(=O)(=O)Nc2cccc(C(F)(F)F)c2)cc1)N1CCC1,–,1.62%,18.7% (inactive),–
O=C(CCC(=O)c1ccccc1)NCCc1c[nH]c2ccccc12,–,-0.682%,3.97% (inactive),–
CCOc1ccccc1NC(=O)C1CCCN(S(=O)(=O)c2cccc3nsnc23)C1 (stereo not drawn),–,-15.5%,20.9% (inactive),–
Cc1nn(Cc2ccc(C(=O)O)o2)c(C)c1[N+](=O)[O-],–,19.3%,–,inactive
COc1cc(C(=O)OCC(=O)Nc2cccc(S(=O)(=O)N3CCOCC3)c2)ccc1OCC(C)C,–,0.792%,15% (inactive),–
C=CCC1(N(C(C)=O)c2ccccc2C)CCCCC1,–,-21.1%,-2.14% (inactive),–
Cc1ccccc1S(=O)(=O)Cc1ccc(C(=O)NC2CCC(C)CC2)o1 (stereo not drawn),18.4 µM (active),-18.5%,–,–
Cc1ccc(NNC(N)=S)cc1Cl,–,18.1%,10.3% (inactive),–
O=C(Nc1ccc2ccccc2c1)c1ccc(Cl)cc1Cl,–,-1.02%,10.6% (inactive),–
CCc1ccc(NC(=O)Cn2c(=O)n(CCC(=O)NC3CCN(Cc4ccccc4)CC3)c(=O)c3ccccc32)cc1,–,3.79%,-8.28% (inactive),–

Compound,Potency,cell number change,"lipid storage change, negative = inhibition",outcome
Cc1cc(Cl)c(Cl)cc1S(=O)(=O)NCCCn1ccnc1,6.51 µM (active),-5.8%,–,–
COc1ccc(C2CC(c3cccs3)=NN2C(=O)c2ccccc2)cc1OC (stereo not drawn),–,0.175%,-4.84% (inactive),–
CCC(C)NC(=O)[C@H]1N2C(=O)c3ccccc3C2SC1(C)C (stereo partly drawn),–,25%,-2.79% (inactive),–
Cc1nc(NC2=NCN(CCCN3CCOCC3)CN2)nc2c(C)cccc12,–,–,–,inactive
COc1cccc(C2/C(=C(/O)c3ccc4c(c3)OCO4)C(=O)C(=O)N2CCN2CCOCC2)c1 (stereo not drawn),–,25.8%,-7.15% (inactive),–
CCOc1ccc(CCNC(=O)Cn2cccc2C(=O)c2ccccc2)cc1OCC,16.4 µM (active),-22.9%,–,–
CCCCNC(=O)[C@]1(C)CCC[C@@]2(C)C3CC[C@@]4(C)C[C@]3(CCC21)CC4=O (stereo partly drawn),0.651 µM (active),-24.2%,–,–
Cn1cncc1C#Cc1ccc2cc(CCO)oc(=O)c2c1,1.3 µM (active),17.2%,–,–
Cn1cccc1CC(=O)N/N=C/c1ccc(Cl)cc1,–,-7.57%,16.8% (inactive),–
CCOc1ccc(CCNC(=O)CCn2cccc2)cc1OCC,–,0.009%,–,inactive
COc1cc(/C=N/NC(=O)c2ccc(CN3C(=O)c4cccc5cccc3c45)cc2)cc(OC)c1O,3.26 µM (active),-19.2%,–,–
CCC(=O)N1CCN(c2ccc(NC(=O)c3ccc4c(c3)OCCO4)cc2)CC1,–,25.3%,1.66% (inactive),–
CCOC(=O)N1CCN(C(=O)COc2ccc(S(=O)(=O)NC(C)C)cc2)CC1,–,-5.69%,5.97% (inactive),–
CCn1c(CSc2nc3ccccc3s2)nnc1SCC(=O)c1ccc(O)c(O)c1,–,8.44%,–,inactive
O=C(Oc1ccc(N(C(=O)c2ccncc2)S(=O)(=O)c2ccc(F)cc2)cc1)c1ccncc1,–,–,7.39% (inactive),–
Cc1ccc(NC(=O)c2cc(=O)[nH]c3ccc(S(=O)(=O)N4CCOCC4)cc23)nc1,–,-6.73%,11.8% [at 0.0737 µM] (inactive),–
COc1cc(CC(=O)NCc2ccco2)cc(OC)c1OC,–,–,–,inactive
COC(=O)CCN(C(=O)c1ccc(OC(C)=O)cc1)c1ccccn1,–,6.03%,2.15% (inactive),–
CCc1nc(SCC(=O)Nc2ccccc2)c2c(=O)n(C)c(=O)n(C)c2n1,7.31 µM (active),-27.3%,–,–
CCC(C)NCCOCCSc1ccc(Cl)cc1 (stereo not drawn),–,14.1%,0.747% (inactive),–
CC(C)Oc1cccc(C(=O)C2CCCN(C(=O)c3ccc4c(c3)OCO4)C2)c1 (stereo not drawn),–,-14.4%,-19.1% (inactive),–
O=P(O)(OCc1ccccc1)OCc1ccccc1,–,4.18%,5.37% (inactive),–
COc1ccccc1CNC(=O)CCS(=O)(=O)c1ccc2c(c1)CC(C)N2C(=O)C1CC1 (stereo not drawn),–,-19.6%,–,inactive
COc1ccc(C2C(C(=O)N3CCCCC3)CC(=O)N2c2ccc(OC)cc2)cc1 (stereo not drawn),–,-20%,20.1% (inactive),–
C[C@]12C=CC(=O)C=C1CC[C@@H]1[C@@H]2C(=O)C[C@@]2(C)[C@H]1CC[C@]2(O)C(=O)CO,inactive,21.3% and -3.16%,–,–

Compound,Potency,cell number change,"lipid storage change, negative = inhibition",outcome
Cc1c(C(=O)NCCC2=CCCCC2)oc2ccc(S(=O)(=O)N3CCOCC3)cc12,–,-13.3%,–,inactive
O=C1c2ccccc2C(=O)N1c1cccnc1,25.9 µM (active),-5.37%,–,–
Cc1ccc(-c2noc(C3CCCN(C(=O)c4ccccc4Br)C3)n2)cc1 (stereo not drawn),18.4 µM (active),-26.6%,–,–
CC(=O)OCCc1c(C)nc2nc[nH]n2c1=O,29.1 µM (active),-16.2%,–,–
O=C(Cc1ccc(F)cc1)N1CCN(c2ccc([N+](=O)[O-])cc2)CC1,–,11.6%,–,inactive
CN1CCN(S(=O)(=O)c2ccc(Nc3cccc(Cl)c3)c([N+](=O)[O-])c2)CC1,–,8.16%,10.8% (inactive),–
Fc1ccc(COc2ccc(-c3nnco3)cc2)c(Cl)c1,–,3.42%,-21.8% (inactive),–
CC1Cc2ccccc2C(CCc2ccccc2)=N1 (stereo not drawn),–,-1.48%,-0.249% (inactive),–
COC(=O)C1CCN(S(C)(=O)=O)CC1,–,4.24%,3.84% (inactive),–
CSS(=O)(=O)c1cccc2cccnc12,2.59 µM (active),-61.8%,–,–
CNc1nc(N)c([N+](=O)[O-])c(Nc2ccccc2OC)n1,–,11.2%,9.33% (inactive),–
CSc1cccc(CNC(=O)CC2C(=O)NCCN2CC(C)(C)C)c1 (stereo not drawn),–,22%,10.7% (inactive),–
COc1ccc(C(NC(=O)C(C)(C)C)NC(=O)C(C)(C)C)cc1,–,-2.15%,1.97% (inactive),–
COc1ccccc1/C=c1\sc2nc(-c3ccccc3OC)nn2c1=O,–,-6.9%,-3.78% (inactive),–
CN(C)C(=O)Nc1cnc2ccccc2c1,–,12.4%,8.36% (inactive),–
CCN1CCN(C(=S)Nc2ccc(C(C)=O)cc2)CC1,–,–,9.37% (inactive),–
COc1cccc(CN2C(=O)C(C)N(C(=O)c3ccccc3)c3ccccc32)c1 (stereo not drawn),–,-9.22%,-3.54% (inactive),–
Cc1ccc(C)c(N2CCN(C(=O)c3ccccc3Br)CC2)c1,–,10.9%,20.8% (inactive),–
O=C(N/N=C/c1ccccn1)c1cc(-c2ccncc2)nc2ccccc12,–,0.674%,24.3% (inactive),–
Cc1ccc(S(=O)(=O)C2(C(=O)N3CCN(c4ccccc4F)CC3)CC2)cc1,0.731 µM (active),-5.26%,–,–
CCCCC[C@]12Cc3cc(OC)c(OC)cc3C(O1)c1c(cc(C)n(-c3ccccc3)c1=O)O2,–,-8.82%,-5.41% [at 9.22 µM] (inactive),–
Cc1ccc(NC(=O)COC(=O)CCc2ccc(S(=O)(=O)N3CCOCC3)cc2)c(C)c1,–,16.8%,–,inactive
CCOC(=O)N1CCN(CC(O)COc2ccccc2C(C)CC)CC1 (stereo not drawn),3.66 µM (active),1.1%,–,–
Cc1ccc(N=Cc2c(O)n(C)c(=O)n(C)c2=O)nc1,–,3.34%,1.38% (inactive),–
CCOc1ccc2oc(C(=O)OCC(=O)NC3CCCCC3)c(C)c2c1,–,-21.4%,-2.63% (inactive),–

Compound,Potency,cell number change,"lipid storage change, negative = inhibition",outcome
Cc1cc(C)cc(OCC(=O)OCC(=O)NCc2ccco2)c1,23.1 µM (active),10.8%,–,–
Cc1cccc(N(CC(=O)NC2CC3CCC2C3)S(=O)(=O)c2ccccc2)c1 (stereo not drawn),20.6 µM (active),-12.9%,–,–
O=C(CSc1nc(O)cc(=O)n1-c1ccccc1)c1ccc(Br)cc1,–,-4.08%,26.5% [at 9.22 µM] (inactive),–
CC1(C)CC(O)C(C)(C)N1O (stereo not drawn),–,0.759%,-10.4% (inactive),–
CCOC(=O)Cn1c(=N)n(CCOc2ccc(Br)cc2)c2ccccc21,–,-7.97%,-6.39% (inactive),–
COc1ccc(N(Cc2cc3ccc(C)cc3[nH]c2=O)C(=O)c2ccco2)cc1,–,1.12%,14.3% (inactive),–
CC(C)COc1ccccc1C(=O)NC(CO)C(=O)O (stereo not drawn),–,-5.46%,10% (inactive),–
O=C(NC1(N2CCOCC2)CC1)c1ccc(Cl)cc1,–,10.5%,6.65% (inactive),–
O=C(NC12CC3CC(CC(C3)C1)C2)c1ccc(Br)o1,–,-22.8%,-6.92% (inactive),–
COCCNC(=O)c1cccc2c1-c1ccccc1C2=O,–,-10.2%,-7.63% (inactive),–
C=CCn1c(SCc2ccc(C(=O)NCCO)cc2)nc2sc(C)c(C)c2c1=O,–,22.5%,3.04% (inactive),–
COc1ccc(CNC(=O)c2cc(C3CC3)nc3c2cnn3C(C)C)cc1OC,11.6 µM (active),1.25%,–,–
Brc1ccc(CSc2nnc(-c3ccco3)o2)cc1,–,-8.74%,4.11% (inactive),–
C=CCNC(=O)c1ccc(N(Cc2ccccc2)S(C)(=O)=O)cc1,–,-6.36%,-16.3% (inactive),–
Cn1ccs/c1=N\S(=O)(=O)c1ccc(F)cc1,–,–,–,inactive
O=c1[nH]c(CN2CCN(c3ccc(F)cc3)CC2)nc2ccccc12,–,-21.1%,9.13% (inactive),–
C=C1CCC[C@]2(C)C[C@H]3OC(=O)C(CNC(C)CC)[C@H]3CC12 (stereo partly drawn),–,-16.4%,-6.88% (inactive),–
O=C(COC(=O)CCc1c[nH]c2ccccc12)Nc1ccc([N+](=O)[O-])cc1,–,-0.284%,–,inactive
O=C(CCCCC(=O)NCCc1ccccc1)NCCc1ccccc1,–,-15.5%,-26.6% (inactive),–
CC(=O)c1sc(Nc2ccc(C)cc2)nc1C,–,7.99%,3.82% (inactive),–
O=C1C2CCCN2C(c2cccs2)N1c1ccc(Cl)cc1 (stereo not drawn),–,6.57%,–,inactive
C#CCOC(=O)C[N+](C)(C)CC=C,–,12.5%,-14.8% (inactive),–
O=C(CCCc1nc2ccccc2s1)N1CCN(c2ccccc2F)CC1,–,22.1%,2.32% (inactive),–
COCc1cc(C)nc(SCC[N+](C)(C)CC(=O)c2ccc(Br)cc2)c1C#N,–,–,–,inactive
COC(=O)c1cc(NS(=O)(=O)c2ccc(N3CCCCC3)c([N+](=O)[O-])c2)cc(C(=O)OC)c1,–,-2.76%,–,inactive
